Measured values taken from PubChem BioAssay (EPA / NIEHS).
Records with an inconclusive call do not appear. The source made the active and inactive calls. How the source made its calls: active means hit-call score of the fitted dose curve at least 0.9, where 1 is the maximum; inconclusive means response in the unintended direction; inactive means score below 0.9.

Legend:
[1] = ACEA_AR_agonist_AUC_viability: ACEA Biosciences xCELLigence Real-Time Cell Analysis on Androgen Receptor Agonism for Viability (AID 2283775);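 on AC50: viability read 80 hours after compound addition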
Procedure, shortened: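 Viability endpoint from xCELLigence impedance in 22Rv1 prostate cells at 80 h. Eight-point series, 100 uM maximum final.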

[2] = ACEA_AR_antagonist_AUC_viability: ACEA Biosciences xCELLigence Real-Time Cell Analysis on Androgen Receptor Antagonism for Viability (AID 2283776);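 further: area under impedance growth curve at 80 h after dosing as viability; hits lower the growth signal relative to DMSO meaning cytotoxicity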
Procedure, shortened: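 22Rv1 human prostate cancer cells were seeded on electrode plates, monitored overnight, then exposed to eight 1:4 dilutions from 100 uM final. Impedance-based growth kinetics at 80 h gave an AUC viability endpoint normalized to DMSO.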

[3] = target: zebrafish Estrogen Receptor (ESR1), esr1 (gene 259252) (UniProt P57717); experiment: ATG_zfER1_XSP1: Attagene TRANS-FACTORIAL Multi-Species (XSP1) HepG2 Assay for zebrafish Estrogen Receptor (ESR1) (AID 2283772)
Procedure, shortened: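 Trans-activation readout: transfected zebrafish ER-Gal4 drives a UAS reporter in human HepG2 liver cells. After 24 h compound exposure (medium containing 3 nM 6-alpha-fluorotestosterone), induced reporter transcripts were quantified by RT-PCR with capillary electrophoresis, relative to DMSO.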

[4] = test system: zebrafish Estrogen Receptor (ESR2B), gene 317733; experiment: ATG_zfER2b_XSP1: Attagene TRANS-FACTORIAL Multi-Species (XSP1) HepG2 Assay for zebrafish Estrogen Receptor (ESR2B) (AID 2283773)
Procedure, shortened: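 Human hepatoma HepG2, transiently transfected with multi-reporter units; exogenous zebrafish ESR2B-Gal4 activity measured. Exposure 24 h alongside 3 nM 6-alpha-fluorotestosterone to partly stimulate AR.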

[5] = test system: frog Estrogen Receptor (ESR2), gene 100174814; experiment: ATG_frER2_XSP1: Attagene TRANS-FACTORIAL Multi-Species (XSP1) HepG2 Assay for frog Estrogen Receptor (ESR2) (AID 2283774)
Procedure, shortened: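 Multiplexed TRANS-format reporter assay in human hepatoma HepG2: chimeric nuclear receptor-Gal4 activity reported as mRNA induction at 24 h, detected by fluorescent RT-PCR products on capillary electrophoresis and fitted upward from DMSO baseline.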

[6] = test system: frog Estrogen Receptor (ESR1), gene 398734; experiment: ATG_frER1_XSP1: Attagene TRANS-FACTORIAL Multi-Species (XSP1) HepG2 Assay for frog Estrogen Receptor (ESR1) (AID 2283777)
Procedure, shortened: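 After transient transfection and 24 h compound treatment, total RNA from HepG2 cells was reverse-transcribed, amplified, FAM-labeled and resolved by capillary electrophoresis. Signal increases were fitted against DMSO controls.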

[7] = test system: zebrafish Estrogen Receptor (ESR2A), gene 317734; experiment: ATG_zfER2a_XSP1: Attagene TRANS-FACTORIAL Multi-Species (XSP1) HepG2 Assay for zebrafish Estrogen Receptor (ESR2A) (AID 2283778)
Procedure, shortened: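 Gain-of-signal reporter transcription readout from GAL4-UAS units in transiently transfected HepG2 cells, 24 h exposure, 3 nM 6-alpha-fluorotestosterone co-present. Detection by RT-PCR with capillary electrophoresis fluorescence.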

[8] = target: chicken Estrogen Receptor (ESR1), ESR1 (gene 396099) (UniProt P06212); experiment: ATG_chERa_XSP1: Attagene TRANS-FACTORIAL Multi-Species (XSP1) HepG2 Assay for chicken Estrogen Receptor (ESR1) (AID 2283779)
Procedure, shortened: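 Gain-of-signal reporter transcription, relative to DMSO, was scored in transiently transfected HepG2 cells after a 24 h dose. Fluorescence intensity of amplified, digested reporter cDNA fragments served as the endpoint.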

[9] = test system: chicken Androgen Receptor (AR), gene 422165; experiment: ATG_chAR_XSP1: Attagene TRANS-FACTORIAL Multi-Species (XSP1) HepG2 Assay for chicken Androgen Receptor (AR) (AID 2283768)
Procedure, shortened: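 Reporter mRNA read by RT-PCR with fluorescent labelling and capillary electrophoresis 24 h after chemical dosing of transiently transfected HepG2 cells. Chicken AR-Gal4 chimera, partially stimulated with 3 nM 6-alpha-fluorotestosterone; activity fitted upward relative to DMSO.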

[10] = test system: zebrafish Androgen Receptor (AR), gene 100005148; experiment: ATG_zfAR_XSP1: Attagene TRANS-FACTORIAL Multi-Species (XSP1) HepG2 Assay for zebrafish Androgen Receptor (AR) (AID 2283771)
Procedure, shortened: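 Gain-of-signal versus DMSO was measured as reporter transcripts quantified by RT-PCR, fluorescent labelling and capillary electrophoresis after 24 h chemical exposure. The cells were HepG2 expressing a chimeric zebrafish AR-GAL4, co-stimulated with 3 nM 6-alpha-fluorotestosterone.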

Sequence of zebrafish Estrogen Receptor (ESR1), esr1 (gene 259252) (P57717 whole entry, looked up, the tested form may be a part): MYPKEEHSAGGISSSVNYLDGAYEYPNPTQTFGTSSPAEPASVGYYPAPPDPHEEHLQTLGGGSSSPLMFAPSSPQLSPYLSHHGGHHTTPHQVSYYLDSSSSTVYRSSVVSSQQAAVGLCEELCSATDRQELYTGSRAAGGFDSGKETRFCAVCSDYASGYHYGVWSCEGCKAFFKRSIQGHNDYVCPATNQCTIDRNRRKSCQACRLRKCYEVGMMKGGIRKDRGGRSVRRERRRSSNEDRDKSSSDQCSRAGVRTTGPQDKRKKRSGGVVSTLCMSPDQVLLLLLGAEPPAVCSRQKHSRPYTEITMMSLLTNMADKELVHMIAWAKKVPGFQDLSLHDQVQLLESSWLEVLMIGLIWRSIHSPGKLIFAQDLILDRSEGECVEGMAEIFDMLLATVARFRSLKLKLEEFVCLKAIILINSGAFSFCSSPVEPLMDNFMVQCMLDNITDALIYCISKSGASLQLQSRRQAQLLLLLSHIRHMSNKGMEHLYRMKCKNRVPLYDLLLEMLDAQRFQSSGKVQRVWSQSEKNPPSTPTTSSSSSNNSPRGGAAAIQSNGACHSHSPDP
Sequence of chicken Estrogen Receptor (ESR1), ESR1 (gene 396099) (P06212 whole entry, looked up, the tested form may be a part): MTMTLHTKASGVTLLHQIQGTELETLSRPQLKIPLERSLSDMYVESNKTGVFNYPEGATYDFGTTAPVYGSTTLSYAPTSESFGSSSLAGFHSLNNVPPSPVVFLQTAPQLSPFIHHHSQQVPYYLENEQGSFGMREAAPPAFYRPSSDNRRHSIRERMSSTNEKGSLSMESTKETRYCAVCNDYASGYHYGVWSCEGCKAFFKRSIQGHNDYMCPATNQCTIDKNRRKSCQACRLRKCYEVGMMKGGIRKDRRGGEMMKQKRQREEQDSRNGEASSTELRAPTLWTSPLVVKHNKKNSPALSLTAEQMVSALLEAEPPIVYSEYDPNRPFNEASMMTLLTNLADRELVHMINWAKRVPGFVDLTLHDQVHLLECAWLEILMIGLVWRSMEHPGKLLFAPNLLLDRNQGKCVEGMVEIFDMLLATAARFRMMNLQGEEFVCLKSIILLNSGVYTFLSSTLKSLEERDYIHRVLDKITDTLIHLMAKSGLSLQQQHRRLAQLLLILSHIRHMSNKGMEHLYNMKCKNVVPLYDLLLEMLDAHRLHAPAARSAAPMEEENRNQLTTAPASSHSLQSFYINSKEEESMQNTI

Compound: COCC(C)N(C(=O)CCl)c1c(C)csc1C (configuration not stated)
- outcome [1]: inactive
- AC50 [2]: 33 µM (active)

Compound: CCN(CC)C(=O)C(C)Oc1cccc2ccccc12 (configuration not stated)
- outcome [3]: inactive
- AC50 [4]: 27.1 µM (active)
- AC50 [5]: 27.4 µM (active)
- outcome [1]: inactive
- outcome [2]: inactive
- AC50 [6]: 24.8 µM (active)
- AC50 [7]: 25.8 µM (active)
- outcome [8]: inactive

Compound: CCCCC(C#N)(Cn1cncn1)c1ccc(Cl)cc1 (configuration not stated)
- AC50 [1]: 83.1 µM (active)
- AC50 [2]: 79 µM (active)

Compound: CCOP(=S)(OCC)Oc1nc(Cl)n(C(C)C)n1
- outcome [1]: inactive
- outcome [2]: inactive

Compound: CC(C)NC(=O)N1CC(=O)N(c2cc(Cl)cc(Cl)c2)C1=O
- outcome [9]: inactive
- outcome [10]: inactive
- outcome [3]: inactive
- AC50 [4]: 100 µM (active)
- AC50 [5]: 100 µM (active)
- AC50 [1]: 11.2 µM (active)
- AC50 [6]: 100 µM (active)
- outcome [7]: inactive
- outcome [8]: inactive

Compound: Cc1cnc(C2=NC(C)(C(C)C)C(=O)N2)c(C(=O)O)c1 (configuration not stated)
- outcome [1]: inactive
- outcome [2]: inactive

Compound: O=C(O)c1c(Cl)ccc2cc(Cl)cnc12
- outcome [2]: inactive

Compound: CCOc1nc(C(Cl)(Cl)Cl)ns1
- outcome [1]: inactive
- outcome [2]: inactive

Compound: C=CCOC(=O)C(C)(C)OC(=O)c1cc(-n2c(=O)cc(C(F)(F)F)n(C)c2=O)ccc1Cl
- AC50 [1]: 50.5 µM (active)
- AC50 [2]: 50.5 µM (active)

Compound: CC(C)=CC1C(C(=O)OCc2coc(Cc3ccccc3)c2)C1(C)C (configuration not stated)
- AC50 [1]: 46 µM (active)
- AC50 [2]: 40.4 µM (active)

Compound: CN=C=S
- outcome [1]: inactive
- outcome [2]: inactive

Compound: CC(C)Nc1nc(Cl)nc(NC(C)C)n1
- outcome [2]: inactive

Compound: CC(C)N1C(=O)N(c2ccccc2)CSC1=NC(C)(C)C
- AC50 [1]: 28.9 µM (active)
- AC50 [2]: 50 µM (active)

Compound: CN/C(=N\[N+](=O)[O-])NCc1cnc(Cl)s1
- outcome [1]: inactive
- outcome [2]: inactive

Compound: CS(=O)(=O)c1cc(C(F)(F)F)ccc1C(=O)c1cnoc1C1CC1
- outcome [2]: inactive

Compound: O=c1n(Cl)c(=O)n(Cl)c(=O)n1Cl
- outcome [1]: inactive
- outcome [2]: inactive

Compound: COC(=O)NS(=O)(=O)c1ccc(N)cc1
- outcome [2]: inactive

Compound: CCOc1cc(C(C)(C)C)ccc1C1COC(c2c(F)cccc2F)=N1 (configuration not stated)
- AC50 [1]: 24 µM (active)
- AC50 [2]: 19.1 µM (active)

Compound: COC(=O)c1c(C(F)F)nc(C(F)(F)F)c(C2=NCCS2)c1CC(C)C
- outcome [1]: inactive
- outcome [2]: inactive

Compound: CCNP(=S)(OC)O/C(C)=C/C(=O)OC(C)C (configuration not stated)
- outcome [1]: inactive
- outcome [2]: inactive

Compound: CCNC(=O)NC(=O)C(C#N)=NOC
- outcome [2]: inactive

Compound: Nc1c(Cl)c(F)nc(OCC(=O)O)c1Cl
- outcome [1]: inactive
- outcome [2]: inactive

Compound: N#Cc1c(Cl)cccc1Cl
- outcome [1]: inactive
- outcome [2]: inactive

Compound: CCCN(CC)CC1COC2(CCC(C(C)(C)C)CC2)O1 (configuration not stated)
- AC50 [1]: 77.3 µM (active)
- AC50 [2]: 77.7 µM (active)

Compound: CC1(C)CON(Cc2ccccc2Cl)C1=O
- outcome [1]: inactive
- AC50 [2]: 18.6 µM (active)

Compound: Cc1cc(C)nc(Nc2ccccc2)n1
- outcome [1]: inactive
- outcome [2]: inactive

Compound: CC(C)(C)C(=O)C(Oc1ccc(Cl)cc1)n1cncn1 (configuration not stated)
- outcome [1]: inactive
- outcome [2]: inactive

Compound: CCCCC(O)(Cn1cncn1)c1ccc(Cl)cc1Cl (configuration not stated)
- AC50 [1]: 69.8 µM (active)
- AC50 [2]: 50 µM (active)

Compound: O=C(Nc1ccccc1-c1ccc(Cl)cc1)c1cccnc1Cl
- AC50 [1]: 61.3 µM (active)
- AC50 [2]: 50 µM (active)

Compound: CCC(C)n1c(=O)[nH]c(C)c(Br)c1=O (configuration not stated)
- outcome [1]: inactive
- outcome [2]: inactive

Compound: CC(C)C1(C)N=C(c2ncccc2C(=O)O)NC1=O (configuration not stated)
- outcome [1]: inactive
- outcome [2]: inactive

Compound: CNC(=O)N(C)c1nnc(C(C)(C)C)s1
- outcome [1]: inactive
- outcome [2]: inactive

Compound: Nc1cnn(-c2ccccc2)c(=O)c1Cl
- outcome [1]: inactive
- outcome [2]: inactive

Compound: CCCC(=NOCC)C1=C(O)CC(CC(C)SCC)CC1=O (configuration not stated)
- AC50 [1]: 79.5 µM (active)
- outcome [2]: inactive

Compound: CNC(=O)Oc1cccc2ccccc12
- AC50 [2]: 24.8 µM (active)

Compound: Clc1cccc(C(Cl)(Cl)Cl)n1
- outcome [1]: inactive
- outcome [2]: inactive

Compound: Cn1c(-c2ccccc2)cc(-c2ccccc2)[n+]1C
- AC50 [1]: 28.7 µM (active)
- AC50 [2]: 41.7 µM (active)

Compound: COP(=O)(OC)O/C(C)=C/C(=O)N(C)C
- outcome [1]: inactive
- outcome [2]: inactive

Compound: O=C1C2CC=CCC2C(=O)N1SC(Cl)(Cl)Cl (configuration not stated)
- AC50 [1]: 24.5 µM (active)
- AC50 [2]: 17.2 µM (active)

Compound: CC(C)N1C(=O)c2ccccc2NS1(=O)=O
- outcome [1]: inactive
- outcome [2]: inactive
